According to PubChem BioAssay:
The source made the active and inactive calls.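 The calls were made as follows, unless noted: active = fluorescence slope after compound addition differing from the mean of all screened samples at 99.7% confidence, in either direction; inactive = the rest.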

Assays:
[1] = inhibitors of TNFa-induced NFkB p65 translocation, primary screen, imaging, HUVEC, MLSMR starter and 10KST1 sets (AID 438;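 active = inhibition above 20% together with a positive visual image hit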;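 also: compound added about 3h40 before a 20 min TNFalpha stimulation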;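 as to inhibition: signal is the nuclear over cytoplasmic p65 intensity ratio per well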); conditions: HUVEC TNFa-induced p65 nuclear translocation; cell count: measured here: nuclei count (cytotoxicity indicator), at 2.08 µM; inhibition: at 2 µM, stronger effect = higher value, 0% TNFa-plus-vehicle, 100% no-TNFa wells
[2] = reduction of polyQ htt aggregates in cells – imaging, exon1htt(103Q)mCFP cells, high-content imaging, primary screen (AID 483;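 active = visual image review flags a hit and inhibition of aggregation exceeds 20%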;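 also: compound exposure lasted 3 days before fixation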;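 as to nuclei count: percent of the per-plate median nuclei count of sample wells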); conditions: exon1htt(103Q)mCFP cell line, aggregate imaging, at 2 µM; inhibition of aggregation: stronger effect = higher value; nuclei count: measured here: cell count, toxicity
[3] = endothelial E-selectin expression blockers – imaging, HUVEC, immunofluorescence, MLSMR starter and 10KST1 sets, primary screen (AID 487;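 active = visually confirmed hit in the image check and inhibition above 20%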;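 as to inhibition: signal is fraction of cell area covered by stained E-selectin grains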;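 as to nuclei count: 100% = median nuclei count of all wells on the same plate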); conditions: HUVEC TNFalpha-induced E-selectin immunofluorescence imaging, at 2 µM; inhibition: stronger effect = higher value; nuclei count: measured here: cell number, toxicity
[4] = target: Voltage-gated potassium channel subunit beta-2 (Rattus norvegicus) (UniProt P62483); experiment: inhibitors of rat Kvbeta2 reductase activity – biochemical, NADPH fluorescence, primary screen (AID 622;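 active = fluorescence slope higher than the sample average by over 3 SD, cut at about -0.22 in these data, passing the limit was not always enough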;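 also: slope of raw intensity against log time taken from 70 to 1610 s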); conditions: recombinant KvBeta, 4-cyanobenzaldehyde reduction, at 10 µM, stronger effect = higher value
Sequence of Voltage-gated potassium channel subunit beta-2 (Rattus norvegicus) (P62483 whole entry, looked up): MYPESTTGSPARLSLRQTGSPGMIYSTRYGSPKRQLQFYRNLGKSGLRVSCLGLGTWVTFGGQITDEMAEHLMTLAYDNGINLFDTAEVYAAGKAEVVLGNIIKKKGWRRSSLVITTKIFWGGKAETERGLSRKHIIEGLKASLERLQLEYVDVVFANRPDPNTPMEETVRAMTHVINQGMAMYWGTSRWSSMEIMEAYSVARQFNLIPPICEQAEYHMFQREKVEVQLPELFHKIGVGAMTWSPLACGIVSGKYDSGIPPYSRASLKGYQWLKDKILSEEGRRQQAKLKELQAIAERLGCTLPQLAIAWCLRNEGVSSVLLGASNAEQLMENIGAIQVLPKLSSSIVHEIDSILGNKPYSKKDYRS

[5] = target: Voltage-gated potassium channel subunit beta-2 (Rattus norvegicus) (UniProt P62483); experiment: enhancers of rat Kvbeta2 NADPH turnover – biochemical, NADPH fluorescence, primary screen (AID 623;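 active = NADPH fluorescence slope more negative than the mean of all samples by about 3 SD, 99.7% confidence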;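 also: fluorescence intensity change per second fitted from 20 to 320 s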); conditions: Recombinant KvBeta, NADPH fluorescence decrease slope, 10 min; at 10 µM; stronger effect = lower value
[6] = target: Alpha-2C adrenergic receptor (Homo sapiens) (UniProt P18825); experiment: compounds altering alpha2C-coupled GIRK flux – cell-based, HEK293 alpha2C/GIRK1/2, thallium flux, primary screen (AID 624); conditions: thallium flux BTC fluorescence, at 10 µM, actives lie on both sides;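 also: slope of fluorescence ratio to pre-addition baseline per second over 15 to 24 s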
Sequence of Alpha-2C adrenergic receptor (Homo sapiens) (P18825 whole entry, looked up): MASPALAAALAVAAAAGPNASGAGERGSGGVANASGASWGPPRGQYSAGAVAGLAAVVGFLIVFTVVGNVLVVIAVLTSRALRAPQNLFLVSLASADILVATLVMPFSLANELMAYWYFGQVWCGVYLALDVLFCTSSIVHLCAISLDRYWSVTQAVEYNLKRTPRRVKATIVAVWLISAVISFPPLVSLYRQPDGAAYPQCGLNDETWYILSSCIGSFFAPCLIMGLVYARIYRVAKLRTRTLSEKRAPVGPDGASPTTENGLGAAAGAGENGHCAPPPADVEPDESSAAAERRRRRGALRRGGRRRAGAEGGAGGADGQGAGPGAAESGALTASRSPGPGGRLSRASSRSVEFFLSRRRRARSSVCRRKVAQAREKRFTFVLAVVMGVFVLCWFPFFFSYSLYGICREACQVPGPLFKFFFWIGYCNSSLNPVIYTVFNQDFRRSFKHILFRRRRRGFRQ

[7] = blockers of RIG-like receptor reporter activation – cell-based, Sendai virus stimulus, luciferase, 10K MLSCN set, TLR/RLR signaling modifier project, primary screen (AID 602276;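 active = inhibition at or above 50% at 10 µM; inactive = inhibition below 50%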;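 also: firefly luciferase from ISG56 promoter only with Renilla not read in this screen; 0% = Sendai virus plus DMSO and 100% = medium plus DMSO without virus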); conditions: HEK293 RL24 IRF3 luciferase reporter, at 10 µM, stronger effect = higher value
[8] = TLR3 IRF3 reporter activation blockers – cell-based, poly I:C stimulus, luciferase, 10K MLSCN set, primary screen (AID 602277;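 active = inhibition of the reporter signal at or above 50%; inactive = inhibition below 50%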); conditions: HEK293-TLR3 RL24 IRF3 luciferase reporter, at 10 µM, stronger effect = higher value

Structure (SMILES)	cell count [1]	inhibition [1]	inhibition of aggregation [2]	nuclei count [2] [%]	inhibition [3]	nuclei count [3] [%]	fluorescence slope [4]	NADPH fluorescence slope [5]	slope [6]	inhibition [7]	inhibition [8]
COc1ccccc1NC(=O)NCCCN1CCN(c2cccc(Cl)c2)CC1	628	-11.6% (inactive)	13.1% (inactive)	112	-47.7% (inactive)	118	-0.556 (inactive)	1e-05 (inactive)	0.00548 (inactive)	-24.8% (inactive)	-19.5% (inactive)
COc1ccccc1NC(=O)Cn1nnc(-c2ccccc2NC(=O)c2ccco2)n1	317	6.2% (inactive)	-19% (inactive)	86.5	-29.7% (inactive)	117	-0.408 (inactive)	-1.3e-05 (inactive)	0.00705 (inactive)	16.8% (inactive)	37.7% (inactive)
Cc1csc(SCCn2c(N3CCCC3)nc3c2c(=O)[nH]c(=O)n3C)n1	445	53.9% (active)	-7.1% (inactive)	110	-26.1% (inactive)	127	-0.38 (inactive)	-3.1e-05 (inactive)	0.00532 (inactive)	1.74% (inactive)	16.5% (inactive)
Cc1cc2cc(CN(CC3CCCO3)C(=O)c3cnccn3)c(=O)[nH]c2cc1C (stereo not given)	330	5.3% (inactive)	-0.3% (inactive)	107	-22.4% (inactive)	125	-0.592 (inactive)	-5.9e-05 (inactive)	0.00376 (inactive)	-3.76% (inactive)	-3.05% (inactive)
O=C(Nc1cnn(C23CC4CC(CC(C4)C2)C3)c1)c1cnn2c(C(F)(F)F)cc(-c3ccco3)nc12	501	-8.8% (inactive)	-4.4% (inactive)	108	-107% (inactive)	121	-0.498 (inactive)	-2.2e-05 (inactive)	0.00429 (inactive)	8.99% (inactive)	-44.9% (inactive)
CCOC(=O)/C=C1\CC(=O)Nc2nonc2N1	330	-3.4% (inactive)	2% (inactive)	105	-22.6% (inactive)	118	-0.507 (inactive)	-6.7e-05 (inactive)	0.00414 (inactive)	22% (inactive)	21.4% (inactive)
CC(c1ccco1)N(Cc1ccco1)C(=O)Nc1ccccc1 (stereo not given)	511	1% (inactive)	13.9% (inactive)	90.3	-45.1% (inactive)	97.5	-0.574 (inactive)	5.2e-05 (inactive)	0.00511 (inactive)	-3.9% (inactive)	-21.4% (inactive)
CCCSc1nc(N)c(C#N)c(-c2ccc(C)cc2)c1C#N	683	10.1% (inactive)	-10.3% (inactive)	104	-31.9% (inactive)	141	-0.382 (inactive)	-6.2e-05 (inactive)	0.00536 (inactive)	3.6% (inactive)	9.67% (inactive)
CC(C)c1cc(C(=O)NCc2ccco2)no1	788	3.7% (inactive)	-21.5% (inactive)	104	-45.3% (inactive)	106	-0.586 (inactive)	-2.6e-05 (inactive)	0.00624 (inactive)	-22.8% (inactive)	-50.6% (inactive)
CCOc1ccc(OCCCCN(C)C)cc1	386	1.8% (inactive)	5.3% (inactive)	110	-111% (inactive)	104	-0.299 (inactive)	-6.7e-06 (inactive)	0.00564 (inactive)	8.3% (inactive)	27.7% (inactive)
